Source: PubChem BioAssay (Tox21)
Values joined by “and” are separate entries in the source; they are usually repeats but may differ in a detail not shown here. Equal values may be shown once. Results filed as inconclusive are left out. Entries that show only a call come without a potency. Active and inactive are the calls of the source. Calls come from the whole dose curve.

Experiment: qHTS assay to identify small molecule agonists of the endoplasmic reticulum stress response signaling pathway - cell viability counter screen (AID 1159517); note: nearly all actives have a fitted effect of over 50% in size
Details: ESRE-bla HeLa viability, CellTiter-Glo luminescence, 5 h; series mostly up to 61 µM
From the text: U.S. Tox21 Program National Center for Advancing Translational Sciences [NCATS] NIH Chemical Genomics Center [NCGC] U.S. Environmental Protection Agency [EPA] National Institutes of Environmental Health Sciences [NIEHS] National Toxicology Program [NTP] U.S. Food and Drug Administration [FDA] Tox21 Assay Overview: Endoplasmic Reticulum (ER) plays an important role in cellular signaling, protein folding/maturation, stress response, lipid biosynthesis, calcium storage and release etc. Under stress conditions, proteins in ER misfold or unfold, and leading to the expression of ER stress responsive genes. ER stress has been associated with a variety of pathophysiological conditions such as cancer, inflammation, neurodegenerative diseases, diabetes, ischemic heart disease etc. To identify the compounds that induce ER stress response, an ER stress reporter cell line, CellSensor ESRE-bla HeLa (Life Technologies, Carlsbad, CA) containing a beta-lactamase reporter gene under control of the Endoplasmic reticulum Stress Response Element (ESRE) was used to screen Tox21 10K compound library. The cytotoxicity of the Tox21 compound library against the ESRE-bla HeLa cell line was tested in parallel by measuring cell viability using the CellTiter-Glo assay in the same wells.
Tox21 Assay Protocol Summary: ESRE-bla HeLa cells were dispensed at 1,500 cells/6 uL of assay medium per well into black wall/clear-bottom 1536-well plates using a Multidrop Combi (ThermoFisher Scientific, Waltham, MA) dispenser. After the assay plates were incubated at 37 C and 5% CO2 for an overnight, 23 nL of compounds dissolved in DMSO, positive controls or DMSO only was transferred to the assay plate by a Pintool station (Kalypsys, San Diego, CA). The assay plates were incubated at 37 C and 5% CO2 for 5 hr. One uL of LiveBLAzer B/G FRET substrate (Life Technologies) was added using a FRD (Flying Reagent Dispenser, Aurora Discovery, San Diego, CA) and the plates were incubated at room temperature for 2 hr. Fluorescence intensity (405 nm excitation, 460 nm and 530 nm emissions) was measured using an Envision plate reader (PerkinElmer, Shelton, CT). For cytotoxicity, 4 ul/well of CellTiter-Glo reagent was added into the assay plates using an FRD. After 30 min incubation at room temperature, the luminescence intensity was measured using a ViewLux plate reader (PerkinElmer).
Potency is the fitted concentration of half-maximal effect.

SMILES | Potency
O=c1oc2ccccc2c(O)c1Cc1c(O)c2ccccc2oc1=O | inactive
[CH3][Hg][Cl] | 21.8 µM (active)
Clc1ccc(CO/N=C(\Cn2ccnc2)c2ccc(Cl)cc2Cl)c(Cl)c1 | 23.9 µM (active)
O=[N+]([O-])c1cc(C(F)(F)F)c(Cl)c([N+](=O)[O-])c1Cl | 12.3 µM (active)
CC(C)[C@H](C(=O)O[C@H](C#N)c1cccc(Oc2ccccc2)c1)c1ccc(Cl)cc1 | inactive
O=c1[nH]c2ccccc2n1C1CCN(CCCC(c2ccc(F)cc2)c2ccc(F)cc2)CC1 | 49 µM (active) and 23.9 µM (active)
S=C=Nc1cccc2ccccc12 | 19.3 µM (active)
CN(C)C1CSSSC1 | inactive
C[C@]12CC[C@@H]3c4ccc(OC(=O)N(CCCl)CCCl)cc4CC[C@H]3[C@@H]1CC[C@@H]2O | inactive
Nc1ccc(Sc2ccc(N)cc2)cc1 | inactive
CC(C)[C@H](C(=O)OC(C#N)c1cccc(Oc2ccccc2)c1)c1ccc(OC(F)F)cc1 (stereo not given in full) | inactive
CC(=O)[O-].[Tl+] | inactive
CCOC(=O)C1(c2ccccc2)CCN(CCC(C#N)(c2ccccc2)c2ccccc2)CC1 | inactive
CC(=O)[O-].CC(=O)[O-].[Hg+2] | 0.776 µM (active)
COc1cccc2c1C(=O)c1c(O)c3c(c(O)c1C2=O)C[C@@](O)(C(=O)CO)CC3OC1CC(N2CCOC(OC)C2)C(O)C(C)O1 (stereo not given in full) | 0.952 µM (active)
CCOC(=O)CC(=O)CCl | inactive
[Hg+2].[I-].[I-] | 49 µM (active)
CC(C)(C)c1cc([N+](=O)[O-])cc(C(C)(C)C)c1O | inactive
c1ccc2c(c1)OCC(C1=NCCN1)O2 (stereo not given) | inactive
O=C(O)COc1nc(Cl)c(Cl)cc1Cl | inactive

SMILES | Potency
CC1CCC(C(C)C)C(OC(=O)c2ccccc2N)C1 (stereo not given) | 43 µM (active)
CN(C)CCc1c[nH]c2ccc(O)cc12 | inactive
O=S(=O)(c1ccc(Cl)cc1)c1ccc(Cl)cc1 | inactive
O=C(O)c1cc[c]([Hg][Cl])cc1 | inactive
Oc1ccc(C2(c3ccc(O)cc3)CCCCC2)cc1 | 46.4 µM (active)
ClC1=C(Cl)[C@]2(Cl)[C@@H]3[C@@H]4C[C@@H]([C@H]5O[C@@H]45)[C@@H]3[C@@]1(Cl)C2(Cl)Cl | 54.9 µM (active)
CC1(C)CN=C(NN=C(/C=C/c2ccc(C(F)(F)F)cc2)/C=C/c2ccc(C(F)(F)F)cc2)NC1 | 49 µM (active)
CCCOCC(=Nc1ccc(Cl)cc1C(F)(F)F)n1ccnc1 | 34.6 µM (active)
CCC(C)c1cc([N+](=O)[O-])cc([N+](=O)[O-])c1OC(=O)C=C(C)C (stereo not given) | inactive
ClC(Cl)=C(Cl)Cl | inactive
CCCN(CCC)c1c([N+](=O)[O-])cc(S(N)(=O)=O)cc1[N+](=O)[O-] | 52.2 µM (active)
CC(Cc1ccc(C(C)(C)C)cc1)CN1C[C@@H](C)O[C@@H](C)C1 (stereo not given in full) | inactive
C[C@@H]1CC[C@@]2(OC1)O[C@H]1[C@@H](O)[C@H]3[C@@H]4CC[C@H]5C[C@@H](O[C@@H]6O[C@H](CO)[C@H](O[C@@H]7O[C@H](CO)[C@@H](O)[C@H](O[C@@H]8OC[C@@H](O)[C@H](O)[C@H]8O)[C@H]7O[C@@H]7O[C@H](CO)[C@@H](O)[C@H](O[C@@H]8O[C@H](CO)[C@@H](O)[C@H](O)[C@H]8O)[C@H]7O)[C@H](O)[C@H]6O)[C@H](O)C[C@]5(C)[C@H]4CC[C@]3(C)[C@H]1[C@@H]2C | 7.34 µM (active)
CCOc1cc(C(C)(C)C)ccc1C1COC(c2c(F)cccc2F)=N1 (stereo not given) | inactive
CCC[CH2][Sn]([CH2]CCC)([CH2]CCC)[O]C(=O)c1ccccc1 | 4.9 µM (active)
CC(C)(C)C(O)/C(=C\c1ccc(Cl)cc1Cl)n1cncn1 (stereo not given) | inactive
CC(C)OS(C)(=O)=O | inactive
CCCCCCCCCCCCCCC(Br)C(=O)O (stereo not given) | 38.9 µM (active)
CCCCCCCCCBr | inactive
[Cd+2].[Cl-].[Cl-] | inactive
